# Screens from PubChem BioAssay.
# GLP1R ag = GLP-1 receptor (human) agonism. P43220. HEK293 GLP-1R CRE-luciferase, luminescence, 4-6 h; cells express a hypersensitive GLP-1R form. Potency, µM (titrated, usually from 45.6 µM), inactives show at the highest dose activation, usual class: activators. hit rate 0.007% among 380,000. AID 624172; note: potency is the fitted concentration of half-maximal effect; % of control where 0% means no effect
# Target sequence (P43220 whole entry, looked up): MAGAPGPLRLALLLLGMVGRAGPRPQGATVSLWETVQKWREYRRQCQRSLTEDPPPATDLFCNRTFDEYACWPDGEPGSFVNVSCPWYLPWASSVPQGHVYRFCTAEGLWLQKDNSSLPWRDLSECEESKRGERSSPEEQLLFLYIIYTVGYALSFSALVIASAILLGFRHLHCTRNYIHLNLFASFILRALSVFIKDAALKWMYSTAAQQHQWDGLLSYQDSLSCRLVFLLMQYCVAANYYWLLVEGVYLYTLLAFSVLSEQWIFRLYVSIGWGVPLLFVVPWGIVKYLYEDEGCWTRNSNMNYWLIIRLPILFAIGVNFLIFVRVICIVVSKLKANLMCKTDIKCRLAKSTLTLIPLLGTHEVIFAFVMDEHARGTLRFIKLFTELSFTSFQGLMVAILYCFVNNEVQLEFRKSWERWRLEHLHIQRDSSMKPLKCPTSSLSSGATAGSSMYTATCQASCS
# ClpP mod = qHTS Assay for Activators of ClpP | hit rate 1.9% among 340,000 | AID 651965, 2013 | ATP-dependent Clp protease proteolytic subunit (Bacillus subtilis (strain 168)), P80244 | purified B. subtilis ClpP, FRET peptide cleavage, 20 min | Potency, µM (highest dose often 57.5 µM), for inactives: at the highest dose activity change, negative = active; active = well fitted falling curve with a large enough effect; inconclusive = small, poorly fitted or top-dose-only effect; inactive = no such curve, though single readings can be large or run the other way; note: potency is the fitted concentration of half-maximal effect; the source files actives as falling curves though it sought activators and does not explain the sign; nearly all actives have a fitted effect of over 65% in size
# Target sequence (P80244 whole entry, looked up): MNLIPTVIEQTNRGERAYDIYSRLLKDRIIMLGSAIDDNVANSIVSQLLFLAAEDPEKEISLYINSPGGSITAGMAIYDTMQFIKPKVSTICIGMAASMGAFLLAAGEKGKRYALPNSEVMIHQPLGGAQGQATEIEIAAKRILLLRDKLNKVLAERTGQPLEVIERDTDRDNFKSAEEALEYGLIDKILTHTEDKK
#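 ClpP 10 microg/mL final, pH 8 Tris/KCl buffer with BSA, glycerol, Tween-20; compound pinned in; FRET-FV substrate; RT 20 min; Ex320/Em430; ΔFRET vs ADEP 5.8 microM, DMSO, no enzyme.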
# p53 reactivation = re-activators of mutant p53; H1299 p53-A138V BP100-luciferase reporter, luminescence, 24 h; Potency, µM (doses to about 92.2 µM), inactives show top-dose activity change, positive = activation, most hits filed as activators; hit rate 0.063% among 320,000; AID 504706; note: potency is the fitted concentration of half-maximal effect; % of control where 0% means no effect; nearly all actives have a fitted effect of over 45% in size
#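 p53-null H1299 cells stably carrying temperature-sensitive p53-A138V and a BP100-luciferase reporter were pinned with compounds (4-point, 1:5 series) and held 24 hrs at 37 deg C. Luminescence was read 10 min after detection reagent.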
# GLP-1R inv ag = acts as inverse agonist at human GLP-1 receptor. P43220. HEK293 GLP-1R CRE-luciferase, luminescence, 24 h; GLP-1R form is constitutively active. Potency, µM (highest dose often 38.3 µM), for inactives: top-dose activity change, negative = inhibition, actives largely listed as inhibitors. hit rate 1.6% among 410,000; note: potency is the fitted concentration of half-maximal effect; % is set by controls: 0 for no effect and ±100 for the full control effect; nearly all actives have a fitted effect of over 55% in size
#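 HEK293 cells stably co-expressing constitutively active GLP-1R and a cAMP-responsive luciferase reporter were seeded in DMEM with 10% Nu serum, given compounds after 12 h, and incubated 24 h at 37 deg C. Luminescence was then read.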
# LDHA block = LDHA (human) enzyme inhibition. AID 1347041. hit rate 0.15% among 480,000. purified LDHA, NADH/diaphorase-resazurin fluorescence; stronger effect = lower value. P00338. activity change, % (values are at about 110 or 230 µM); in the data active = activity change below about -30%; inconclusive = mostly about -25% to -30%;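 note: plate controls were DMSO wells for no effect and wells without enzyme for full effect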
#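 Resorufin fluorescence (ex540/em590), read at 0 and 20 min after diaphorase/resazurin addition, reports the NADH left after a 5 min room-temperature reaction of 2 nM human LDH5 with 0.06 mM NADH and 0.2 mM pyruvate.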
# GLP1R cytotox = cytotoxicity counter-screen for GLP-1 receptor inverse agonists. AID 624418. hit rate 0.13% among 410,000. HEK293 cAMP-luciferase reporter cells, luminescence, 24 h. Potency, µM (doses to about 38.3 µM), without a hit: at the highest dose activity change, negative = inhibition, usual class: inhibitors;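 note: loss of luciferase light is scored as toxicity; potency is the fitted concentration of half-maximal effect; % is set by controls: 0 for no effect and ±100 for the full control effect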
#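 Step one: seed cells (200 cells/uL, DMEM with 10% Nu serum, 1% pen-strep). Step two: 12-hour incubation at 37 deg C. Step three: pin 23 nL compound, incubate 24 hr. Step four: add luciferase reagent, read luminescence 12 min later.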
# An asterisk follows results filed as active; i = inactive; ? = inconclusive; . = not tested or not shown. The list is not random: actives were taken first. Their share in the collection is about 2.9%. Unless noted, calls come from the whole dose curve; as a rule, active = well fitted curve in the direction sought with a large enough effect; inconclusive = small, poorly fitted or top-dose-only effect, or another doubt; inactive = no such curve, though single readings can be large; an effect the other way counts as inactive or inconclusive.
SMILES,GLP1R ag,ClpP mod,p53 reactivation,GLP-1R inv ag,LDHA block,GLP1R cytotox
Cc1c(N2C(=O)/C(=C\c3ccc(N(C)C)cc3)N(C)C2=S)c(=O)n(-c2ccccc2)n1C,-5%,1%,-11%,-22%,6,?
CCn1cc(C(=O)NCCCN2CCCC(C)C2)c(=O)c2cc(S(=O)(=O)N3CCc4ccccc4C3)ccc21 (centres undefined),11%,.,20%,10µM*,2,-26%
CCOc1ncccc1C(=O)NCc1ccccc1F,18%,0%,-3%,91%,-10,-6%
COc1cccc(-c2nc(SCC(=O)NCC3CCCO3)c(-c3ccc(Cl)cc3)[nH]2)c1 (centres undefined),.,25µM*,.,?,-19,2%
CN1CCN(CCCNCc2cn(CCC#N)c3ccccc23)CC1,10%,.,-4%,-7%,-40*,-5%
CCCCn1c(CCC(=O)NC(C)c2cc(C)ccc2OC)nc2c1c(=O)[nH]c(=O)n2CCCC (centres undefined),.,.,.,.,-8,.
O=C1CSC(=Nc2ccc(Cl)cc2)N1Cc1ccco1,14%,.,-4%,8.9µM*,-1,17%
CN(C(=O)c1ccc(S(=O)(=O)N2CCOCC2)cc1)C1CCS(=O)(=O)C1 (centres undefined),-13%,0%,3%,11%,0,4%
O=C(CSc1nc(-c2ccccc2)[nH]c1-c1ccc(F)cc1)NC1CCCC1,.,?,.,?,-18,-2%
CN(C)c1ccc(CNC(=O)CCNS(=O)(=O)c2cc(Br)cnc2N)cc1,-4%,-12%,-4%,4.5µM*,-1,-5%
O=C(Nc1nc(-c2cccs2)cs1)c1cccc(S(=O)(=O)N2CCCCCC2)c1,-4%,-30%,?,5.6µM*,-5,2%
Cc1cc(Nc2ccc3c(c2)OCCO3)c2ccccc2n1,0%,0%,3%,?,-7,?
O=c1c2ccccc2nc(SCc2ccccc2)n1Cc1ccco1,9%,-16%,3%,11µM*,-1,18%
COc1cccc(NC(=O)Nc2nc(SC(C)(C)C)ns2)c1,0%,-1%,.,5.6µM*,-3,?
O=c1nc(-c2ccccc2)cc(-c2ccccc2)[nH]1,12%,28µM*,-4%,14%,-1,-12%
CCOc1ccc(-n2nc(CO)c(C(=O)NCCCc3ccccc3)n2)cc1,.,13µM*,.,?,-3,1%
CC(C)(C)C(=O)Nc1cc(C(F)(F)F)ccc1-n1ccnc1,17%,.,0%,-25%,-8,-11%
CN(C)c1cccc(F)c1C(=O)NC(=O)Nc1ccc(Cl)cc1,-1%,-17%,.,8.9µM*,-4,?
O=C(NCc1ccc(Cl)cc1)C1CCC(CNc2c(N3CCCC3)c(=O)c2=O)CC1 (centres undefined),11%,.,1%,13%,-2,0%
CCOC(=O)c1ccc(NC(=S)N(CCCN2CCCCC2)Cc2ccco2)cc1,?,-2%,1%,11µM*,0,?
Cc1nn(-c2ccccc2)c2sc(C(=O)n3cccn3)cc12,-1%,?,9%,-9%,-5,18%
Cc1ccc(-c2nc3cc(C)c(Br)c(C)n3c2Cc2cccc(Cl)c2)cc1,-1%,1%,.,9%,-1,3%
NC(=O)c1ccc(-c2ncc(-c3ccccc3)o2)cc1,-5%,-18%,2%,5.6µM*,-16,5%
Cc1cc(C(=O)Nc2cccc(C(=O)O)c2)c(C)o1,-12%,-1%,17%,0%,-4,-16%
N#CCCN1CCN(Cn2c3ccccc3c3ccccc32)CC1,-7%,-8%,-7%,-26%,-2,-7%
SMILES,GLP1R ag,ClpP mod,p53 reactivation,GLP-1R inv ag,LDHA block,GLP1R cytotox
C=CC(=O)Nc1ccc(Br)cc1,-7%,16µM*,3%,-12%,-5,-13%
CCCCCOc1ccc(C(=O)OCC(=O)Nc2cc(C)on2)cc1,-13%,18µM*,2%,17%,-4,11%
CCC(CC)C(=O)Nc1nnc(S(=O)(=O)N2CCCCCC2)s1,16%,-1%,10%,7.9µM*,-9,-3%
CCC(=O)Oc1c(S(=O)(=O)c2ccc(C)cc2)c(C)nn1C(C)(C)C,-10%,-4%,-18%,?,0,?
CCC(NC(=O)/C(=C\c1ccccc1)NC(=O)c1ccc(C)cc1)C(=O)O (centres undefined),.,.,.,.,-3,.
C=CCOc1cccc(/C=C2\C(=O)N(Cc3ccc(C)cc3)C(C)=C2C(=O)OC)c1,9%,.,1%,4.5µM*,-3,-26%
COc1ccc(CC(=O)OCC(=O)NC(=O)NC(C)C)cc1,-5%,1%,-4%,0%,-2,-10%
CC1CCN(CCOc2ccc(OCc3ccccc3)cc2)CC1,5%,3.2µM*,21%,?,-7,-33%
CC1(C)CC(N2CCN(Cc3ccccc3)CC2)=CC(=[N+]2CCCCC2)C1,1%,.,0%,?,-43*,-27%
Cc1cccc2cc(C#N)c(NCCCNS(=O)(=O)c3ccc(Cl)cc3)nc12,14%,?,0%,10µM*,1,33%
O=C(NCc1ccccn1)c1cc(-c2ccccc2)nc2ccccc12,0%,-1%,0%,12%,-6,-5%
Fc1ccccc1-n1c(C23CC4CC(CC(C4)C2)C3)n[nH]c1=S,.,.,.,.,4,.
COc1ccc(NC(=O)COC(=O)Cn2nnc3ccccc32)cc1,-3%,-4%,-3%,17%,-3,-1%
Cc1c(Br)c([N+](=O)[O-])nn1CC(=O)N1CCN(C23CC4CC(CC(C4)C2)C3)CC1,2%,-4%,1%,10µM*,-5,-16%
COc1cc2[nH]c(=O)n3nc(-c4ccccc4)nc3c2cc1OC,-5%,?,6%,0%,7,-16%
CC(=O)NC1=C(N(C)C2CCS(=O)(=O)C2)C(=O)c2ccccc2C1=O (centres undefined),-2%,948%,-31%,-17%,33,?
Cc1ccc(-c2cc(C(F)F)n3ncc(C(=O)NCc4ccco4)c3n2)cc1,-5%,-18%,6%,17%,0,2%
NC(=O)c1ccsc1NC(=O)c1ccc2c(c1)CCCC2,-2%,-15%,?,?,-3,5%
